TNAP act DEA: human TNAP activation, intermediate phosphate acceptor | purified TNAP, CDP-star luminescence, 100 mM DEA, 30 min; active compounds read high; scale: 0 levamisole-inhibited, 1 vehicle-only enzyme | 64,000 tested, under 10 active | AID 813 | activation factor at 20 µM;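 active means activation factor of at least 2 at 20 µM, relative to controls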
Cav32 inh: inhibitors of human Cav3.2 T-type calcium channel | Cav3.2-expressing cells, Fluo-4 calcium fluorescence FDSS; active compounds read low | O95180 | hit rate 4% among 100,000 | AID 449739 | B-score at 10 µM;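 active means single-dose well whose peak fluorescence ratio is a statistical outlier from its plate by either plate-standardised score or position-corrected B-score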
DAT uptake mod: human DAT dopamine uptake with cocaine, either direction; Q01959; hit rate 1.3% among 110,000; LLC-PK1 hDAT cells, [14C]-dopamine uptake with cocaine IC80; actives deviate in either direction; B-score at 10 µM; AID 449768;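 active means Z score or B-score, a plate-position-corrected score, falls beyond the plate's 99.7% confidence bounds, in either direction; inactive means both scores lie inside the 99.7% bounds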;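 further: scored against the spread of the other compound wells on the same plate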
PostGolgi yeast: growth inhibition of a yeast mutant, post-Golgi transport screen. inhibition, % at 10 µM. hit rate 0.9% among 98,000. AID 739. post-Golgi transport phenotypic cell assay;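 further: yeast cells grown in 1536-well plates; yeast grown about 18 h at 30C before absorbance read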
PostGolgi ctrl: yeast control strain growth, post-Golgi counter-screen; hit rate 5% among 98,000; inhibition, % at 10 µM; efflux-deficient yeast background strain, growth absorbance A615, 16 h
Smad3 inh: inhibitors of human Smad3 transcription factor binding. P84022. TR-FRET Smad3/Dy647-FoxH1 peptide binding, europium anti-His. inhibition, % at 25 µM. hit rate 0.29% among 88,000;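 active means compounds that reduce the energy-transfer binding signal between the protein and its labelled peptide by more than half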;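 further: 0% = Smad3 plus labelled peptide maximal FRET and 100% = peptide-only background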
* = called active by the depositor; . = not tested or not shown. Compounds with a hit are over-represented: about 8.7% of the library has one in this group of screens. Unless noted, no stated cut-off is given here; in the data, active means inhibition above about 30%; inactive means the rest.

SMILES | TNAP act DEA | Cav32 inh | DAT uptake mod | PostGolgi yeast | PostGolgi ctrl | Smad3 inh
N/C(Cc1ccc(Cl)cc1)=N\OC(=O)c1ccc2ccccc2c1 | . | 0.0165 | -0.815 | 21.1 | 81.0* | 16.8
O=C1NC(c2cccs2)Nc2sc3c(c21)CCCC3 (stereo not given) | 0.8 | -0.481 | 2.8* | 0.5 | 8.5 | 3.9
CN1C(=O)C2(OCC(COc3ccc(Cl)cc3)O2)c2ccccc21 (stereo not given) | 0.9 | -1.59 | -1.19 | -1.6 | 16.8 | -0.8
CCOC(=O)c1cccnc1SCC(=O)N(C)c1ccccc1 | 1 | -1.56 | 0.714 | 7.9 | 7.0 | 2.1
COc1ccc(N(C)C(=O)CCC(=O)Nc2ccc3nc(N4CCOCC4)cc(C)c3c2)c(OC)c1 | 0.9 | -2.28 | 3.2* | 5.5 | -2.4 | -4.0
CC(=O)NS(=O)(=O)c1ccc(NS(=O)(=O)c2ccc(F)cc2)cc1 | 0.9 | 0.159 | -0.107 | -2.3 | -1.8 | -2.9
Fc1ccc(Cn2nnc(-c3ccc(CN4CCOCC4)cc3)n2)cc1 | 0.9 | . | -7.95* | 89.3* | 30.5* | -5.5
COc1ccccc1NC(=O)CN1CCN(CC(=O)Nc2ccccc2F)CC1 | 0.9 | . | . | . | . | 3.9
CCn1c(SCc2nc3ccccc3[nH]2)nnc1-c1cccs1 | 1.1 | -0.0202 | 1.19 | 3.4 | -0.3 | -0.6
CC(=O)NCC12CC3CC(C1)CC(C(=O)O)(C3)C2 | 1 | -0.151 | 0.0598 | 3.9 | 1.9 | 8.7
Cn1c(=O)c2c(nc(CN3CCOCC3)n2CC(O)CO)n(C)c1=O (stereo not given) | 0.9 | 0.0602 | -0.238 | -2.9 | 3.2 | 12.7
O=C(NCCCNC(=O)c1cccs1)c1cccs1 | 1 | -0.00725 | -0.419 | 1.8 | 19.5 | 14.3
Cn1c(=O)c2c(nc(CN3CCN(c4cccc(Cl)c4)CC3)n2CCc2ccccc2)n(C)c1=O | . | -2.44 | -0.0522 | . | . | 6.3
O=C1OCC2=C1C(c1ccc(F)cc1)Sc1ccccc1N2 (stereo not given) | . | -3 | -0.231 | 93.6* | -7.2 | .
CCc1ccc2c(Cl)c(C(=O)N/N=C/c3c[nH]c4ccccc34)sc2c1 | . | -1 | 0.228 | 0.8 | 41.8* | .
CCN(CC)CCN1C(=O)C(=O)/C(=C(/O)c2c(C)[nH]c(C(=O)OC)c2C)C1c1ccccc1OC (stereo not given) | 0.8 | 0.863 | -0.364 | 3.3 | -3.6 | -0.3
COc1cccc(C2CC(c3ccccc3OC)n3ncnc3N2)c1 (stereo not given) | 1 | 1.3 | 0.0596 | -1.3 | 0.7 | 0.0
CCCCn1nnc(NC(=O)Cc2ccc(Cl)cc2)n1 | 0.9 | -1.54 | 0.229 | 2.0 | 18.3 | 2.0
Cc1ccc(C2=NC(C)(C)N=C2SCC(=O)Nc2ccc(Cl)cc2)cc1 | . | -4.71* | -7.39* | 12.8 | 34.5* | 6.1
COC(=O)C1=C(Nc2ccc(C)cc2)C=C(C)C(C(=O)OC)C1c1cccc(OC)c1 (stereo not given) | . | -3.9* | 1.98 | . | . | 3.4
Cc1cc(C(=O)CSc2nnc(N)s2)c(C)n1CCc1ccc(F)cc1 | 0.9 | -0.893 | -0.0721 | -9.6 | 4.4 | .
Cc1ccc2nc(-c3ccncc3)cc(-c3ccccc3)c2c1 | . | -3.06 | -0.165 | 7.1 | 41.7* | .
C/C(N)=C(/C#N)C(=O)CSc1nnc(COc2ccccc2Cl)o1 | 0.8 | 2.37 | 0.112 | -7.8 | 11.3 | 14.3
CCCC(=O)O[C@H]1C[C@@H](C)N(C(=O)c2ccccc2)c2ccc(C)cc21 | . | -7.97* | 0.313 | -1.6 | 38.9* | -2.0
O=C(NC1CCCCC1)c1sc(=S)n2c1[nH]c(=O)c1ccccc12 | 1 | -6.31* | 0.096 | -2.7 | 55.9* | 10.9
SMILES | TNAP act DEA | Cav32 inh | DAT uptake mod | PostGolgi yeast | PostGolgi ctrl | Smad3 inh
CN1CC(c2ccccn2)C2(SC(=S)N(Cc3ccccc3)C2=O)C12C(=O)Nc1ccccc12 (stereo not given) | . | -4.75* | -0.0913 | 3.4 | 5.9 | -6.1
Cc1ccc(C)n1-n1c(C)nc2scc(-c3cccs3)c2c1=O | 1 | -3.93* | -0.346 | 5.3 | -1.5 | 1.7
O=c1[nH]cn[nH]1 | . | -0.0461 | 0.927 | . | . | .
CCOC(=O)COc1cc(Br)c(/C=N/Nc2ccccc2)cc1OC | . | . | . | -8.7 | 1.5 | .
C/C=C\C=C/C(=O)Nc1cccc(C2=NOC3(C2)C[C@@H](C(N)=O)N(C(=O)/C=C/C=C\C)C3)c1 (stereo not given in full) | . | -0.0138 | 0.164 | . | . | .
CCOC(=O)C1=Nc2ccccc2C1=[N+]=[N-] | 0.9 | . | -0.34 | 106.3* | 100.9* | -2.9
C=CCSc1nnc(-c2cc3c(C(F)(F)F)nn(C)c3s2)n1C | . | -0.521 | -8.83* | -6.0 | -7.0 | .
Cc1cc2cc(CN(Cc3ccco3)C(=O)NCc3ccccc3)c(=O)[nH]c2cc1C | 1 | -7.36* | 1.76 | -0.6 | 7.6 | 6.2
O=C(CN1CCN(c2ccccn2)CC1)N1c2ccccc2Sc2ccc(C(F)(F)F)cc21 | 0.9 | -6.19* | 0.976 | 3.5 | 41.0* | 9.1

Source: PubChem (several laboratories)
